Screening data deposited in PubChem by National Center for Advancing Translational Sciences (NCATS).
Rows were chosen to be rich in hits. Some 21% of all compounds tested hit in one or more screens of this group.
HCV inhibitor: HCV inhibition | Huh7.5.1 HCVcc-Cre infection, luciferase reporter, 44 h | Potency, µM (highest dose often 41.8 µM), for inactives: at the top dose activity change, negative = inhibition, hits mostly inhibitors | hit rate 3.4% among 340,000 | AID 651820; also: potency is read from the fitted curve at half-maximal effect; % is scaled to controls: 0 for no effect and ±100 for the full control effect
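HCVcc-Cre virus at an moi near 0.5 was added right after compound to cells cultured 4 h from seeding (1,000 cells/well). Luciferase activity was determined 44 h later, 15 min after substrate addition at RT.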
Pf growth 96h: inhibits malaria parasite growth, 96 h | P. falciparum luciferase reporter growth, 96 h | hit rate 6.9% among 320,000 | Potency, µM (doses to about 28.7 µM), without a hit: top-dose activity change, negative = inhibition, hits mostly inhibitors; also: potency is read from the fitted curve at half-maximal effect; % is scaled to controls: 0 for no effect and ±100 for the full control effect
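Luminescence readout: decreased luciferase signal marks inhibited growth of reporter-expressing P. falciparum in infected red cells (2% hematocrit, 0.05% parasitemia final), exposed to compound two generations (96 h, 37 C, 5% CO2).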
Cycloheximide cs: counter-screen for Shiga toxin inhibitors: cycloheximide protein synthesis inhibition; hit rate 12% among 300,000; cell reporter, cycloheximide protein synthesis inhibition counterscreen; max response, %; in the data active = max response mostly above about 13%, no sharp cut-off; inactive = mostly below about 14%; also: read at 38.3 µM for the half of the compounds with a filed dose; 0% is about no effect
Pf growth 48h: inhibits P. falciparum growth in the first generation, 48 h; P. falciparum luciferase growth in erythrocytes, 48 h; Potency, µM (top dose mostly 28.7 µM), inactives show at the highest dose activity change, negative = inhibition, usual class: inhibitors; hit rate 5.9% among 310,000; also: potency is read from the fitted curve at half-maximal effect; % is scaled to controls: 0 for no effect and ±100 for the full control effect
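First compound was added to culture medium, then infected red cells at 0.1% parasitemia and 2% hematocrit (final). After incubation at 37 C under 5% CO2, luciferase detection reagent was dispensed and light output recorded.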
AMA1 RON2 block: AMA1-RON2 (P. falciparum) interaction inhibition; AID 720542; AlphaScreen AMA1-biotinylated RON2 peptide binding; hit rate 0.2% among 360,000; Potency, µM (top dose mostly 58.2 µM), for inactives: top-dose activity change, negative = inhibition, usual class: inhibitors;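 also: potency is read from the fitted curve at half-maximal effect; 0% = vehicle wells and -100% = peptide control; nearly all actives have a fitted effect of over 45% in size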
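AMA1 (3D7) with his tag at 25 nM final met compounds first, then biotinylated RON2 peptide at 25 nM; detection used donor plus acceptor beads, 10 µg/mL apiece, read by AlphaScreen after 30 min at room temperature.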
Shiga inhibitor: Shiga toxin inhibition; Vero cells, Shiga toxin protein synthesis inhibition reporter; inhibition, % at 38.7 µM; hit rate 9.2% among 290,000; AID 2315; in the data active = inhibition mostly above about 28%, no sharp cut-off; inactive = mostly below about 43%; also: 0% is about no effect
* hit, by the source's call; u = inconclusive; x = not tested or not shown. Unless noted, calls follow the shape of the dose curve; as a rule, active = well fitted curve in the direction sought with a large enough effect; inconclusive = small, poorly fitted or top-dose-only effect, or another doubt; inactive = no such curve, though single readings can be large; an effect the other way counts as inactive or inconclusive.

SMILES	HCV inhibitor	Pf growth 96h	Cycloheximide cs	Pf growth 48h	AMA1 RON2 block	Shiga inhibitor
CCC1OC(=O)C(C)C(OC2C[C@@](C)(OC)C(O)C(C)O2)C(C)C(O[C@@H]2OC(C)CC(N(C)C)C2O)[C@](C)(O)CC(C)C(=NOCOCCOC)C(C)C(O)[C@]1(C)O (some centres undefined)	4%	7.4µM*	x	u	7%	x
CC(=O)Nc1ccc(S(=O)(=O)Nc2cccc(-n3c(C)nc4ccccc4c3=O)c2)cc1	-4%	1%	x	u	22%	x
O=C(COC(=O)c1ccccc1F)NC1CCCC1	30%	32%	37*	21%	12%	36*
CSc1sc(C(=O)NCC2CC2)cc1S(=O)(=O)C(C)C	-2%	-4%	2	2.3µM*	-1%	-9
O=C(CN(c1ccccc1Cl)S(=O)(=O)c1ccccc1)NCc1ccccc1	-19%	12µM*	7	u	-5%	21
COC(=O)[C@@]12C[C@@H](CC(=O)NCc3ccc(OC)c(OC)c3)C(=O)N(Cc3ccc4c(c3)OCO4)C1=CCC(C)(C)C2	x	x	x	x	-10%	x
N/C(=N\OC(=O)COc1ccc(Br)cc1Cl)c1ccncc1	10%	4%	88*	305%	36%	121*
Cc1ccc2oc(-c3ccccc3)c(C(=O)O)c(=O)c2c1	-24%	92%	44*	147%	-5%	80*
COC(=O)C1=C(c2ccc(F)cc2OCc2ccccc2)C[C@@H]2CC[C@H]1N2C(=O)NCc1ccccc1Br	u	1.3µM*	x	4.1µM*	-2%	x
C[C@H](NC(=O)c1ccccc1)C(=O)OCC(=O)Nc1ccc(Cl)cn1	x	x	x	x	-1%	x
Cc1ccc(NC(=O)CN2CCN(Cc3ccccc3)CC2)c(Br)c1	u	u	8	-1%	20µM*	21
CC1Cc2cc(-c3csc(N)n3)ccc2O1 (centres undefined)	-15%	0%	26*	88%	-4%	36*
Cc1cccc(Nc2nnc(-c3ccc(N4CCOCC4)c([N+](=O)[O-])c3)c3ccccc23)c1	14µM*	u	-2	12µM*	-25%	-5
Fc1ccccc1CSc1ccc(-c2ccco2)nn1	-16%	180%	50*	248%	-15%	120*
Cc1ccccc1N=C(NO)c1nonc1N	-20%	66%	1	47%	-13%	17
CS(=O)(=O)Nc1cccc2[nH]ncc12	-2%	14%	-3	0%	0%	-1
O=C(COC(=O)c1cncc(Br)c1)NC1CCCC1	-3%	14%	11	49%	-11%	-5
COc1ccc(NC(=O)c2cc(C3CCCCN3C(=O)CCCc3ccccc3)on2)c(C)c1 (centres undefined)	x	x	x	x	-3%	x
COc1cccc(C(=O)O/N=C(\N)c2ccc([N+](=O)[O-])cc2)c1OC	u	u	75*	65%	-2%	76*
O=C(O)c1ccc[n+](Cc2ccc([N+](=O)[O-])cc2)c1	-3%	x	x	x	-3%	x
O=C(C1CCCN(S(=O)(=O)c2cccc3nonc23)C1)N1CCN(c2ccccc2Cl)CC1 (centres undefined)	u	12µM*	-4	12µM*	-25%	-18
CCCCCCSc1ccc([C@@H]2[C@H]3C(=O)N(C)C(=O)[C@H]3[C@]3(C(=O)OC)CCCCN23)cc1OC	-1%	7.4µM*	x	u	-19%	x
O=C(NCC1CCCN(Cc2cccc(F)c2)C1)c1cccc2ccccc12 (centres undefined)	-29%	u	2	-33%	3%	17
CCn1c(SCc2nc(-c3ccccc3)no2)nnc1-c1cccs1	-19%	-27%	6	x	-12%	-6
Cc1ccc(-c2nnc(N3CCCCC3)c3ccccc23)cc1	u	-25%	-2	u	-4%	18
SMILES	HCV inhibitor	Pf growth 96h	Cycloheximide cs	Pf growth 48h	AMA1 RON2 block	Shiga inhibitor
CCCNC(=O)C(Cc1ccc(OC)cc1)NC(=O)c1ccc(C#N)cc1 (centres undefined)	3.2µM*	u	x	69%	12%	x
O=C(Nc1ccncc1)c1cccn(Cc2ccccc2)c1=O	8.9µM*	u	10	13%	-5%	16
O=C(Nc1ccc(F)cc1F)c1sccc1SCc1cccc(C(F)(F)F)c1	2%	u	1	12%	39%	-9
CC1(C(=O)Nc2ccc(Cl)c(C(F)(F)F)c2)Cc2c(-c3ccc4c(c3)OCO4)ccnc2O1 (centres undefined)	x	x	x	x	-4%	x
O=C(Nc1ccc(F)cc1)C1CCCN(S(=O)(=O)c2cccc3nonc23)C1 (centres undefined)	2%	3.7µM*	-1	-20%	-5%	-6
N/C(=N\OC(=O)COc1ccc(Br)cc1Cl)c1ccccn1	-6%	-4%	50*	410%	0%	45
COCCNC(=O)c1c(N)n(CCCn2ccnc2)c2nc3ccccc3nc12	-30%	u	-2	7.4µM*	6%	10
CC(=O)Nc1ccc(S(=O)(=O)NCc2nc(-c3cccc(C)c3)no2)cc1	-3%	-12%	-4	19%	-18%	-2
Cc1nn(C)c(C)c1/C=C/C(=O)O	8%	22%	-1	11%	1%	-14
Cc1nnc(SCC(=O)NC2CCCCC2)n1N	-12%	x	x	x	-7%	x
Cn1nccc1C(=O)N1CCN(S(=O)(=O)c2ccc(Br)s2)CC1	-5%	-22%	0	25%	-15%	-10
O=C(CC1SC(=O)NC1=O)Oc1ccc(/C=N/NC(=O)c2ccccc2O)cc1 (centres undefined)	19%	0%	23*	-1%	-9%	36*
COC(=O)[C@H](CC(C)C)N(Cc1ccccc1)S(=O)(=O)N(Cc1ccccc1)[C@@H](CC(C)C)C(=O)OC	7%	x	x	x	-1%	x
Cc1cc(CN(C)Cc2ccc(OCC(O)CN(C)Cc3ccccc3)cc2)on1 (centres undefined)	-11%	u	-2	-15%	-7%	-8
COc1ccccc1-c1c(C)nn2c(N3CCC(C(N)=O)CC3)cc(C)nc12	2%	u	-2	-27%	3%	1
COc1ccccc1NS(=O)(=O)c1cc(NC(=O)CN2C(=O)NC3(CCCCC3)C2=O)ccc1C	13µM*	x	x	x	-3%	x
O=C(Cn1ccnc1[N+](=O)[O-])NCCO	x	-9%	x	4%	x	x
O=C(CN1C(=O)NC2(CCCC2)C1=O)Nc1cccc(-c2nnc3n2CCCCC3)c1	18%	7.4µM*	-3	-6%	11%	-4
CC(C)(C)c1cc(-n2ccnc2)n2ncc(-c3ccc(Cl)cc3)c2n1	16%	56%	40*	80%	9%	59*
